{
  "source": "PubChem BioAssay AID623891",
  "about": "(Vanderbilt Specialized Chemistry Center, 2012)",
  "biological_target": "Metabotropic glutamate receptor 6 (Homo sapiens) (UniProt O15303)",
  "sequence (O15303 whole entry, looked up)": "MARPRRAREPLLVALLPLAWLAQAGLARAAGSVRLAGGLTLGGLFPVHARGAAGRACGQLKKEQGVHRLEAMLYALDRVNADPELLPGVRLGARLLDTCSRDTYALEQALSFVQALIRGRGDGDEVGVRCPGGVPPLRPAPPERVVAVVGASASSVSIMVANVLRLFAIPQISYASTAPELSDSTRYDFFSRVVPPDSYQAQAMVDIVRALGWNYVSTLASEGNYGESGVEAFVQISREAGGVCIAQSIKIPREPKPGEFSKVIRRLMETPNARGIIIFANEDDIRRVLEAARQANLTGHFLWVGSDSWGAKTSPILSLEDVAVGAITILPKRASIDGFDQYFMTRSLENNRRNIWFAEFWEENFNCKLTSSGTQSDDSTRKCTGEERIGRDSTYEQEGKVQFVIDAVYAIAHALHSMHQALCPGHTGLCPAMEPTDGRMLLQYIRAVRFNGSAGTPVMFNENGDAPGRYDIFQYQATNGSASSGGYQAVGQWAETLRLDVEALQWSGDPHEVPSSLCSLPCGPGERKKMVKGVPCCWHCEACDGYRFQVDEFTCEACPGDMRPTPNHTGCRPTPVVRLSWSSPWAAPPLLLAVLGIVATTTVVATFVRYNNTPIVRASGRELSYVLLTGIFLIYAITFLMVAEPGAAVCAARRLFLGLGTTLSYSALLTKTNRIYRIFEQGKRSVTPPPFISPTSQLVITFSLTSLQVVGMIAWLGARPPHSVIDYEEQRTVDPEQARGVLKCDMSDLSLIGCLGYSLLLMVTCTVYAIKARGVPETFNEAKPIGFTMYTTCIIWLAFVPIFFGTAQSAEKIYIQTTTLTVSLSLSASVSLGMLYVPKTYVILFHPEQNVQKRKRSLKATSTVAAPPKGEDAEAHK",
  "assay": "mGlu6 glutamate response modulation check – cell-based, human, thallium flux, selectivity assay for mGlu4 lead optimization, profiling panel (AID 623891)",
  "details": "mGlu6 cells, glutamate CRC fold shift, at 10 µM",
  "note": "Active and inactive are the calls of the source.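 The calls were made as follows: active = fold shift of 2 or more as potentiator, or 0.5 or less as blocker, so actives lie on both sides; inactive = fold shift between 0.5 and 2.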",
  "data": [
    {"smiles": "O=C(Nc1cccc(Cl)c1)c1ccccn1", "values": [
      {"measurement": "fold shift", "result": "4.27 (active)"}
    ]}
  ]
}
